Results filed as inconclusive are left out. Calls of active or inactive are those of the source. The call rests on the fitted dose curve; in most records, active means well fitted curve in the direction sought with a large enough effect; inconclusive means small, poorly fitted or top-dose-only effect, or another doubt; inactive means no such curve, though single readings can be large; an effect the other way counts as inactive or inconclusive.
Key:
[1] = target: Protein phosphatase 1D (Homo sapiens) (UniProt O15297); assay: RapidFire Mass Spectrometry qHTS Assay for Modulators of WT P53-Induced Phosphatase 1 (WIP1) (AID 1347424);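 further: amount of dephosphorylated VEPPL-S-QETFS peptide product formed by WIP1; series mostly up to about 63 µM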
Sequence of Protein phosphatase 1D (Homo sapiens) (O15297 whole entry, looked up): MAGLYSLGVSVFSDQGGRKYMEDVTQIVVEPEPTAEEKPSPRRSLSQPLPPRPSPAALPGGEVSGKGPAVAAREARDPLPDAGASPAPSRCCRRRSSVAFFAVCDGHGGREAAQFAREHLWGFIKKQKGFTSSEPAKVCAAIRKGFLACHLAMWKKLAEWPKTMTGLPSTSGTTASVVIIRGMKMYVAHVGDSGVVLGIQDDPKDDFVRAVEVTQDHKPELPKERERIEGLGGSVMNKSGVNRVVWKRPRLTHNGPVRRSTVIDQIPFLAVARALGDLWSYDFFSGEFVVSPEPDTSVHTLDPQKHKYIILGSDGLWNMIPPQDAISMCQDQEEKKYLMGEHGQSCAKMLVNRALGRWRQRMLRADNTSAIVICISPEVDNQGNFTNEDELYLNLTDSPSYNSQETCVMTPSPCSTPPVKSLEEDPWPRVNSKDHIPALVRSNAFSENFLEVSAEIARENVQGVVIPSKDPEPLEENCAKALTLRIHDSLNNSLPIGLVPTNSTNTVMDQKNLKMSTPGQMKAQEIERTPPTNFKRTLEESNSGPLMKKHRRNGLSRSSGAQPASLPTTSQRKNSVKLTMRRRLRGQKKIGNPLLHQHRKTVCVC
In short: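 10 nM WIP1 + cpd, 1 h RT; + 2 uM VEPPL-pS-QETFS, 5 min RT; stop 0.5% formic acid; labelled product standard 1 uM; RapidFire MS. Buffer 50 mM Tris pH 7.5, 30 mM MgCl2, 1 mM TCEP.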

[2] = target: Protein phosphatase 1D (Homo sapiens) (UniProt O15297); assay: Rhodamine-PBP qHTS Assay for Modulators of WT P53-Induced Phosphatase 1 (WIP1) (AID 1347425)
In short: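 Read-out: Rhodamine-PBP fluorescence (ex 525/em 598 nm) for released Pi, read each minute for 11 min after adding 10 uM VEPPL-pS-QETFS; signal taken as f1 minus pre-substrate f0. Enzyme 5 nM WIP1 with 1 hr room-temperature compound preincubation.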

[3] = Primary qHTS for inhibitors of La Crosse Virus (LACV) - induced cell death in SH-SY5Y cells (AID 1508616);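 further: top concentration of the series differs between compounds; higher means more rescue of cells from virus-induced death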
In short: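 Luminescent ATP readout (ATPLite 1step, 5 min room temperature) measured rescue from LACV-induced death after 6 days of infection at 0.01 MOI; normalized to infected DMSO wells and uninfected DMSO wells.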

[4] = target: Calcium and integrin-binding protein 1 (Homo sapiens) (UniProt Q99828); assay: Primary qHTS for Identification of Calcium Integrin Binding Protein 1 (CIB1) Competitor (AID 1508620);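 further: GST tagged CIB1 binding a fluorescein labelled alphaIIb integrin peptide tracer; top concentration of the series differs between compounds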
Sequence of Calcium and integrin-binding protein 1 (Homo sapiens) (Q99828 whole entry, looked up): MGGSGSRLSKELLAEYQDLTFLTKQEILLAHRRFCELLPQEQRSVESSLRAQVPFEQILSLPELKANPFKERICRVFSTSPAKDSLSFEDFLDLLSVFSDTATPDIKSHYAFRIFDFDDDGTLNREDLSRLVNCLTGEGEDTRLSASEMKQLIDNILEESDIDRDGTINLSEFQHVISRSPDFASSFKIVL
In short: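 CIB1-GST (1 uM final) and compound incubated 15 min at room temperature before adding FITC-alphaIIb peptide tracer (100 nM final). Competition for binding read by fluorescence polarization (ex 480, em 540) after another 15 min at room temperature.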

Measured: Potency

Cc1ccc(C(=O)Oc2ccc(C(O)CNC(C)(C)C)cc2OC(=O)c2ccc(C)cc2)cc1 (stereo unspecified)
inactive: all assays above

Cc1cc(OCCOCC[N+](C)(C)Cc2ccccc2)ccc1C(C)(C)CC(C)(C)C
inactive: all assays above

CCCC(=O)OCOC(=O)C1=C(C)NC(C)=C(C(=O)OC)C1c1cccc(Cl)c1Cl (stereo unspecified)
inactive: [1] | [2] | [4]
